These results are taken from PubChem BioAssay.

A short description of test [1]: kinase inhibitors against Plasmodium liver-stage infection, cell-based, known kinase inhibitor set, luminescence, hepatoma host viability (AID 624392).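 Further: infected cells incubated roughly two days before readout.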 Particulars: Plasmodium liver stage in hepatoma cells, luciferase luminescence, concentration not given here; liver cell % of control: measured here: host liver cell viability; parasite % of control: stronger effect = lower value.

A short description of test [2]: modulators of glucocorticoid suppression of NF-kB, cell-based, luciferase, IL-1B stimulus, dexamethasone (AID 624486).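 On percent of negative control (+Dex): 100% = mean signal of vehicle control wells on the plate.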 The following applies: NF-kB luciferase reporter, IL-1B + dexamethasone, luminescence; percent of negative control (+Dex): actives lie on both sides, concentration not given here; z-score: measured here: IL-1B alone, no Dex. In general terms: In a reporter assay the amount or activity of a reporter protein is the signal.

Test [3] can be described thus: kinase inhibitors altering Pseudomonas killing of worms, whole organism (AID 651566).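 Further: tested at 14 µM; sign flipped so higher z means a lower ratio.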 Particulars: C. elegans killed by P. aeruginosa, survival ratio.
Test [4] can be described thus: activators of macrophage pro-inflammatory response, cell-based, murine, luminescence (AID 652131). Particulars: murine macrophage pro-inflammatory reporter, stronger effect = higher value.
Test [5] deals with Cellular tumor antigen p53 (Homo sapiens) (UniProt P04637). As to the kind of experiment: kinase inhibitors altering GFP-p53 stability in HPV16-positive cells, imaging, known kinase inhibitor set, EGFP/DsRed ratio (AID 1053116).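 Further: cells exposed to compounds for 24 h at 37 °C before reading.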 The following applies: stronger effect = higher value; EGFP object count: measured here: GFP-p53 positive objects count.
Chain of Cellular tumor antigen p53 (Homo sapiens) (P04637 whole entry, looked up): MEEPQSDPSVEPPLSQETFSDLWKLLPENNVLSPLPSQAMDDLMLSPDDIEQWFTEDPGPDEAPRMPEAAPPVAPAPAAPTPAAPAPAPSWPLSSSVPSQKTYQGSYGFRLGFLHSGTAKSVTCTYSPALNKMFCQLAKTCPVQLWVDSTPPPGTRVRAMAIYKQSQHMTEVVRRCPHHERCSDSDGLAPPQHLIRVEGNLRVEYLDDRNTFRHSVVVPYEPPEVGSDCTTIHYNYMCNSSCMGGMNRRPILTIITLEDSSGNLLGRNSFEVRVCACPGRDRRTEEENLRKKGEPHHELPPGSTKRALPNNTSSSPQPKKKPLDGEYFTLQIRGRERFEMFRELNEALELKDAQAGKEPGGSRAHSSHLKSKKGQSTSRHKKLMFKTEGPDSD
Test [6] can be described thus: IRF3 reporter activation in THP-1 macrophages, cell-based, PMA-stimulated THP-1, luminescence (AID 1053176). Particulars: PMA-differentiated THP-1, IRF3 reporter luminescence; stronger effect = higher value.
The nature of test [7]: survival rescue of mitochondrial mutant cells in low glucose, primary screen, MELAS cybrids, Rieske KO mouse fibroblasts, CellTiter-Glo (AID 1508586;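 active means mean z-score across replicates of 1.96 or higher in either the MELAS or the Rieske mutant cell line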;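 further: z relative to plate mean and SD of compound and empty wells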).
The mark [8] stands for this setting: MELAS cybrid survival, CellTiter-Glo 48 h, stronger effect = higher value.
Where [9] appears, read: Rieske KO mouse fibroblast survival, CellTiter-Glo 72 h.

Each structure is given as a SMILES string. Calls of active or inactive are those of the source. Unless noted, how the calls were made is not given here.

For `NS(=O)(=O)c1cccc(-c2cc3ccncc3cc2OCc2ccccc2)c1`, the liver cell % of control in test [1] was determined as 147%. The parasite % of control in test [1] was 183% (inactive). Further, in test [2], the percent of negative control (+Dex) is 95% (inactive). The z-score in test [2] is 0.36; in test [3], 1.48 (inactive); in test [4], -0.246 (inactive); in test [7] (setting [8]) it was 2.15 (active); in test [7] (setting [9]) it was 0.958. Also, in test [5], the EGFP object count was 3.5. Besides, the EGFP/DsRed ratio in test [5] was 0.215 (inactive). The fraction signal in test [6] was -0.012 (inactive).

The compound `Cc1nnc(-c2ccc(C)c(-c3ccc(C(=O)Nc4cccc(C#N)c4)cc3)c2)o1` returned a liver cell % of control in test [1] of 117%. Moreover, the parasite % of control in test [1] is 154% (inactive). Besides, in test [2], the percent of negative control (+Dex) is 100% (inactive). For the same compound, the z-score was 0.575 in test [2]; -0.18 (inactive) in test [3]; -0.619 (inactive) in test [4]; -0.755 (inactive) in test [7] (setting [8]); -0.283 in test [7] (setting [9]). The EGFP object count in test [5] stood at 1.5. Besides, the EGFP/DsRed ratio in test [5] is 0.0236 (inactive). Moreover, in test [6], the fraction signal was -0.004 (inactive).

Regarding `CC(C)c1ccc(Nc2nccc(-c3cnn4ncccc34)n2)cc1`, in test [1], the liver cell % of control amounted to 146%. In addition, the parasite % of control in test [1] is 13.9% (active). Moreover, the percent of negative control (+Dex) in test [2] was 12.5% (active). Further, the z-score in test [2] is -8.57; in test [3] it was 0.07 (inactive); in test [4], -1.83 (inactive); in test [7] (setting [8]), 0.723 (inactive); in test [7] (setting [9]) it was -0.0455. In addition, the EGFP object count in test [5] stood at 3.5. Also, the EGFP/DsRed ratio in test [5] is 0.181 (inactive). Moreover, the fraction signal in test [6] is -0.005 (inactive).

In test [1], `O=C1N=c2ccc(N=Cc3c(O)[nH]c4ccccc34)cc2=N1` gave a liver cell % of control of 79.5%. Also, the parasite % of control in test [1] is 117% (inactive). The percent of negative control (+Dex) in test [2] is 86% (inactive). In addition, the z-score is -0.205 in test [2]; -0.24 (inactive) in test [3]; 1.12 (inactive) in test [4]; 1.49 (inactive) in test [7] (setting [8]); -0.0625 in test [7] (setting [9]). The EGFP object count in test [5] worked out at 5.5. For the same compound, in test [5], the EGFP/DsRed ratio was 0.268 (inactive). Further, the fraction signal in test [6] is -0.0005 (inactive).

In test [1], `O=C1NC(=O)C(c2cccc(Cl)c2)=C1Nc1ccc(O)c(Cl)c1` came in with a liver cell % of control of 112%. The parasite % of control in test [1] is 102% (inactive). Further, the percent of negative control (+Dex) in test [2] was 93% (inactive). Further, the z-score in test [2] is 0.42; in test [3] it was -0.775 (inactive); in test [4], 0.127 (inactive); in test [7] (setting [8]) it was -1.05 (inactive); in test [7] (setting [9]), -0.373. Further, the EGFP object count in test [5] stood at 5. Besides, the EGFP/DsRed ratio in test [5] was 0.0621 (inactive). In addition, in test [6], the fraction signal is -0.0075 (inactive).

Compound `CC(C)(CO)CNC(=O)c1ccc2[nH]c(O)c(N=Nc3ccc(S(N)(=O)=O)cc3)c2c1` came in with a liver cell % of control in test [1] of 82.1%. For the same compound, in test [1], the parasite % of control was 103% (inactive). Besides, in test [2], the percent of negative control (+Dex) is 93% (inactive). The z-score is -0.01 in test [2]; -1.1 (inactive) in test [3]; -0.381 (inactive) in test [4]; -0.345 (inactive) in test [7] (setting [8]); -0.442 in test [7] (setting [9]). Further, the EGFP object count in test [5] worked out at 3. Also, in test [5], the EGFP/DsRed ratio was 0.052 (inactive). For the same compound, the fraction signal in test [6] was -0.004 (inactive).

In turn, `CN1CCN(Cc2ccc(-c3cc4ncnc(Nc5ccc(OCc6cccc(F)c6)c(Cl)c5)c4s3)o2)CC1` gave a liver cell % of control in test [1] of 69.8%. Moreover, the parasite % of control in test [1] is 97% (inactive). For the same compound, in test [2], the percent of negative control (+Dex) is 86.5% (inactive). The z-score in test [2] was -0.395; in test [3], 0.455 (inactive); in test [4], -0.527 (inactive); in test [7] (setting [8]), 0.235 (inactive); in test [7] (setting [9]), -0.538. Besides, the EGFP object count in test [5] is 11.5. Besides, in test [5], the EGFP/DsRed ratio is 0.213 (inactive). In addition, in test [6], the fraction signal was 0.006 (inactive).

On to `CC1=C(C(=O)Nc2ccc3[nH]ncc3c2)C(c2ccc(F)cc2)N=C(c2ccc(C(F)(F)F)nc2)N1` (centres undefined), for which, in test [1], the liver cell % of control turned out to be 102%. The parasite % of control in test [1] is 138% (inactive). Moreover, the percent of negative control (+Dex) in test [2] was 86% (inactive). For the same compound, the z-score is -1.21 in test [2]; 0.02 (inactive) in test [3]; 0.13 (inactive) in test [4]; -0.75 (inactive) in test [7] (setting [8]); -0.3 in test [7] (setting [9]). Also, the EGFP object count in test [5] was found to be 2. The EGFP/DsRed ratio in test [5] is 0.0614 (inactive). Moreover, the fraction signal in test [6] was -0.004 (inactive).

On to `Cc1ccc(-c2cc3c(NC(=O)C4CC4)ncnc3o2)cc1`, for which the liver cell % of control in test [1] came out at 108%. In test [1], the parasite % of control is 92.7% (inactive). Also, the percent of negative control (+Dex) in test [2] is 83.5% (inactive). The z-score in test [2] was -0.295; in test [3], -0.475 (inactive); in test [4] it was -0.06 (inactive); in test [7] (setting [8]), -0.119 (inactive); in test [7] (setting [9]) it was 0.346. Besides, the EGFP object count in test [5] worked out at 4.5. The EGFP/DsRed ratio in test [5] is 0.0878 (inactive). Moreover, in test [6], the fraction signal was -0.004 (inactive).

Take `CCC(=O)Nc1ccc(C)c(-c2ccc(C(=O)NCC3CC3)cc2)c1`: the liver cell % of control in test [1] was 51.4%. In test [1], the parasite % of control was 136% (inactive). Also, in test [2], the percent of negative control (+Dex) was 103% (inactive). Also, the z-score was 1.16 in test [2]; 0.67 (inactive) in test [3]; 1.18 (inactive) in test [4]; -0.0107 (inactive) in test [7] (setting [8]); -0.287 in test [7] (setting [9]). In test [5], the EGFP object count was 3. Further, the EGFP/DsRed ratio in test [5] is 0.0318 (inactive). For the same compound, the fraction signal in test [6] is 0.001 (inactive).

`COc1cc2ncnc(Nc3ccc(C)c(O)c3)c2cc1OC`: the liver cell % of control in test [1] was found to be 56.5%. Further, the parasite % of control in test [1] is 110% (inactive). In test [2], the percent of negative control (+Dex) is 65.5% (inactive). Further, the z-score in test [2] is -2.25; in test [3], 0.58 (inactive); in test [4], 2.59 (inactive); in test [7] (setting [8]) it was 1.32 (inactive); in test [7] (setting [9]), -0.31. The EGFP object count in test [5] is 6. For the same compound, the EGFP/DsRed ratio in test [5] was 0.129 (inactive). Further, the fraction signal in test [6] was 0.0075 (inactive).

The compound `Cc1ccc(C(=O)NC2CC2)cc1-c1ccc2[nH]ncc2c1` showed a liver cell % of control in test [1] of 103%. Besides, the parasite % of control in test [1] was 126% (inactive). Moreover, the percent of negative control (+Dex) in test [2] was 102% (inactive). For the same compound, the z-score in test [2] is 0.41; in test [3], 0.325 (inactive); in test [4], -0.645 (inactive); in test [7] (setting [8]), -0.239 (inactive); in test [7] (setting [9]) it was -0.0886. The EGFP object count in test [5] amounted to 3.5. Also, the EGFP/DsRed ratio in test [5] was 0.141 (inactive). Besides, the fraction signal in test [6] was 0.0035 (inactive).

As to `c1ccc(Oc2ccc(Nc3ncc(-c4ccccc4)o3)cc2)cc1`, the liver cell % of control in test [1] is 103%. In test [1], the parasite % of control was 102% (inactive). In addition, the percent of negative control (+Dex) in test [2] was 110% (inactive). Moreover, the z-score is 1.91 in test [2]; 0.1 (inactive) in test [3]; 3.61 (inactive) in test [4]; -0.198 (inactive) in test [7] (setting [8]); -0.417 in test [7] (setting [9]). For the same compound, the EGFP object count in test [5] came out at 4.5. Also, in test [5], the EGFP/DsRed ratio was 0.122 (inactive). In addition, the fraction signal in test [6] was 0.0065 (inactive).

Consider `COc1cccc(COc2cc(-n3cnc4ccccc43)sc2C(N)=O)c1`, for which the liver cell % of control in test [1] worked out at 95%. For the same compound, the parasite % of control in test [1] is 99.6% (inactive). Also, in test [2], the percent of negative control (+Dex) was 87% (inactive). Also, the z-score in test [2] was -0.845; in test [3], 1.31 (inactive); in test [4], -0.593 (inactive); in test [7] (setting [8]), -0.15 (inactive); in test [7] (setting [9]), 0.0931. In test [5], the EGFP object count was found to be 4. In test [5], the EGFP/DsRed ratio is 0.0452 (inactive). Moreover, in test [6], the fraction signal was -0.006 (inactive).
